Screening data: PubChem BioAssay, several laboratories
UHRF1 binding: blocks human UHRF1 binding to methylated DNA; Q96T88; UHRF1 binding to methylated oligo, TR-FRET; inhibition, % at 4.4 µM; 370,000 compounds, 0.75% hits;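 note: UHRF1 SRA domain binding a hemimethylated CpG hairpin DNA probe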
MBD2 DNA inh: inhibitors of human MBD2 binding to methylated oligonucleotide | inhibition, % at 4.4 µM | AID 686964 | Q9UBB5 | 370,000 compounds, 0.31% hits | TR-FRET; in the data active = inhibition above about 13%
Target sequence (Q9UBB5 whole entry, looked up): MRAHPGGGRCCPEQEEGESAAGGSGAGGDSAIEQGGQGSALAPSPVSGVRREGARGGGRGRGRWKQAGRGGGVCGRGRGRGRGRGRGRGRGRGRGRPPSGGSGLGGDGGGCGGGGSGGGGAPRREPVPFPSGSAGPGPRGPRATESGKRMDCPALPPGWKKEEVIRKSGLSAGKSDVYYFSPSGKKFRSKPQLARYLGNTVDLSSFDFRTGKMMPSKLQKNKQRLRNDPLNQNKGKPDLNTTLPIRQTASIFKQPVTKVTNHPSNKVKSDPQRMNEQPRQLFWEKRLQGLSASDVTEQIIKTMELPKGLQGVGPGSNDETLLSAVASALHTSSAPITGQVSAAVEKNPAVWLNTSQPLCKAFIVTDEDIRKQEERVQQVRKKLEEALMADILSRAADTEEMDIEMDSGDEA
CASP6 VEID inh: inhibitors of human caspase-6; inhibition, % at 12.5 µM; P55212; 350,000 compounds, 0.53% hits; AID 686996; purified caspase-6, Z-VEID-R110 cleavage fluorescence;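 active = mean inhibition across replicates at least about 35%, with every replicate also reaching that limit, limit read from the data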
Target sequence (P55212 24-179 limits assumed): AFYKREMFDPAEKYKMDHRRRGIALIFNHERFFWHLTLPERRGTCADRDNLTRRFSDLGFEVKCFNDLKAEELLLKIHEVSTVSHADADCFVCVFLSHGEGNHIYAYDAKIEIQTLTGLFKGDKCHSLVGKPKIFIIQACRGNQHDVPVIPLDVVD
Target sequence (P55212 194-293 limits assumed): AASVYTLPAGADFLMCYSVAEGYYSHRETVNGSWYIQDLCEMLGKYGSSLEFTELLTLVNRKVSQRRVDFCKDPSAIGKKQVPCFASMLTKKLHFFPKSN
LEDGF integ inh: blocks HIV-1 LEDGF/p75-dependent DNA integration | inhibition, % at 3.7 µM | AID 743269 | TR-FRET IN-LEDGF/p75 DNA integration, Eu/Cy5 | 370,000 compounds, 0.64% hits;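 active = inhibition above the screen-wide mean plus 3 SD, cut at about 13% in these data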;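 note: signal is the Cy5 over europium emission ratio at 671 and 618 nm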
UHRF1 ctr MBD2: inhibits human UHRF1 binding to methylated oligonucleotide, MBD2 counter-screen | TR-FRET | shares compounds with MBD2 DNA inh | inhibition, % at 4.4 µM | 1,000 compounds, 25% hits;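 note: UHRF1 SRA domain binding a labeled hemimethylated CpG hairpin DNA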
MBD2 DBD conf: confirmation of human MBD2-DBD methylated oligonucleotide binding inhibitors; shares compounds with MBD2 DNA inh; TR-FRET MBD2-DBD binding to methylated oligonucleotide; 1,000 compounds, 26% hits; AID 720531; inhibition, % at 4.4 µM; in the data active = inhibition above about 14%
Large screens that a line does not name were inactive (follow-up assays come after a bar, where shown). The list is not random: actives were taken first. Their share in the collection is about 1.4%. Cut-off read from the data, not from the text of the source, unless noted: active = inhibition above about 21%; inactive = the rest.

C[C@H]1CN([C@@H](C)CO)C(=O)CCCn2nncc2CO[C@H]1CN(C)S(=O)(=O)c1ccc(-n2cccn2)cc1	MBD2 DNA inh 16 | UHRF1 ctr MBD2 inactive | MBD2 DBD conf inactive
O=C(C[C@@H]1CC[C@@H]2[C@H](COC[C@H](O)CN2C(=O)c2ccc3c(c2)OCO3)O1)NC1CCC1	none (no result: UHRF1 binding, MBD2 DNA inh, LEDGF integ inh)
O=C(O)c1cccc(N2C(=O)c3cccc4cccc(c34)C2=O)c1	none
CC1=C(C(=O)N(C)C)CC(CC(=O)NC(c2ccccc2)c2ccccc2)C(=O)N1Cc1ccccc1 (configuration not stated)	none
Cn1cnc(S(=O)(=O)N2CCCCN3[C@H](CO)[C@@H](c4ccc(C#CC5CCCC5)cc4)[C@@H]3C2)c1	none (no result: UHRF1 binding, MBD2 DNA inh, LEDGF integ inh)
O=C(O)CCCN1C(=O)C2C3CCC(C3)C2C1=O (configuration not stated)	none
CC1(C(=O)Nc2ccc3c(c2)OCO3)CCN1C(=O)CCC1CCCC1 (configuration not stated)	MBD2 DNA inh 19.7 | UHRF1 ctr MBD2 inactive | MBD2 DBD conf inactive
O=C(/C=C/c1cccs1)Nc1nc(-c2ccccc2)cs1	none (no result: CASP6 VEID inh)
O=C(NC1CCCCCC1)C1CCC(CNS(=O)(=O)c2ccc(Br)s2)CC1 (configuration not stated)	UHRF1 binding 23.4, MBD2 DNA inh 13.8 (no result: CASP6 VEID inh) | UHRF1 ctr MBD2 inactive | MBD2 DBD conf inactive
N#Cc1c(SCC(=O)Nc2nc3ccc(Br)cc3s2)sc2c(O)cc(=O)[nH]c12	none
Nc1ncc(C(=O)O)c(-c2ccccc2)n1	MBD2 DNA inh 37 | UHRF1 ctr MBD2 inactive | MBD2 DBD conf inactive
CCOc1cc(N2CCOCC2)c(OCC)cc1NC(=O)CSc1n[nH]c(N)n1	none
Cc1ccccc1NC(=O)N1CCC(NC(=O)C2CCCCC2)CC1	MBD2 DNA inh 14 | UHRF1 ctr MBD2 inactive | MBD2 DBD conf inactive
CN(Cc1cn(Cc2cccc(Cl)c2)nn1)C1CN(Cc2cn(Cc3cccc(Cl)c3)nn2)S(=O)(=O)C1 (configuration not stated)	MBD2 DNA inh 14 | UHRF1 ctr MBD2 inactive | MBD2 DBD conf inactive
COc1ccc(N=Cc2ccc[nH]2)cc1	MBD2 DNA inh 22 (no result: CASP6 VEID inh) | UHRF1 ctr MBD2 inactive | MBD2 DBD conf inactive
CCc1cc(/C(Cc2csc(C)n2)=N/O)c(O)cc1O	MBD2 DNA inh 13.8 (no result: CASP6 VEID inh) | UHRF1 ctr MBD2 inactive | MBD2 DBD conf inactive
O=C(NC1CCSc2ccccc21)c1ccc([N+](=O)[O-])cc1 (configuration not stated)	none
COc1ccccc1CNC(=O)COC(=O)c1cc(C)nc2ccccc12	none
CCOC(=O)c1ccc(NC(=S)NCC(O)c2ccccc2)cc1 (configuration not stated)	none (no result: CASP6 VEID inh)
CS(=O)(=O)N1CCC(C(=O)Nc2ccc(C(N)=O)cc2)CC1	MBD2 DNA inh 40 | UHRF1 ctr MBD2 inactive | MBD2 DBD conf inactive
CC(C)CNC(=S)NC1CCCC1	none (no result: CASP6 VEID inh)
Cc1ccc2nc(N3C(=O)C(O)=C(C(=O)c4ccco4)C3c3ccc(C)o3)sc2c1 (configuration not stated)	none
CS(=O)(=O)c1ccc(C(=O)Nc2nc(-c3ccco3)c(-c3ccco3)s2)cc1	UHRF1 binding 88, MBD2 DNA inh 41, LEDGF integ inh 89 | UHRF1 ctr MBD2 inactive | MBD2 DBD conf inactive
COC(=O)[C@H](CC(C)C)N(Cc1cn(CC2CCCCC2)nn1)S(=O)(=O)c1ccc(F)cc1Br	UHRF1 binding 21, MBD2 DNA inh 19 (no result: CASP6 VEID inh) | UHRF1 ctr MBD2 inactive | MBD2 DBD conf inactive
Cc1ccc(-n2nc3c(c2NC(=O)C(C)(C)C)CSC3)c(C)c1	none (no result: CASP6 VEID inh)
O=C(Nc1ccc2c(c1)OCO2)c1cccs1	MBD2 DNA inh 40 (no result: CASP6 VEID inh) | UHRF1 ctr MBD2 inactive | MBD2 DBD conf inactive
C[C@H](CO)N1C[C@H](C)[C@@H](CN(C)Cc2cccnc2)Oc2ncc(-c3ccncc3)cc2C1=O	none (no result: UHRF1 binding, MBD2 DNA inh, LEDGF integ inh)
C[C@H](CO)N1C[C@H](C)[C@H](CN(C)S(=O)(=O)c2cccs2)Oc2ccc(NC(=O)Cc3ccccc3)cc2CC1=O	none (no result: UHRF1 binding, MBD2 DNA inh, LEDGF integ inh)
O=C(Nc1ncc2c(n1)CC(c1cccc(Cl)c1)CC2=O)c1ccco1 (configuration not stated)	UHRF1 binding 86, MBD2 DNA inh 52 | UHRF1 ctr MBD2 inactive | MBD2 DBD conf inactive
C[C@@H]1CN([C@@H](C)CO)S(=O)(=O)c2ccc(-c3ccccc3)cc2O[C@H]1CN(C)S(C)(=O)=O	none (no result: UHRF1 binding, MBD2 DNA inh, LEDGF integ inh)
COc1ccc(Cc2c(C3CCCCC3)nc3ccc(C)cn23)c(C)c1	UHRF1 binding 25.1, MBD2 DNA inh 17.5 | UHRF1 ctr MBD2 inactive | MBD2 DBD conf inactive
COc1cc(/C=C(\C#N)C(=O)NCC2CCCO2)ccc1OCC(=O)O (configuration not stated)	none (no result: CASP6 VEID inh)
O=C(CSc1cn[nH]n1)Nc1cccc(C(=O)O)c1	MBD2 DNA inh 15 | UHRF1 ctr MBD2 inactive | MBD2 DBD conf inactive
O=C(NCC1CCN(C(=O)C(=O)c2cccs2)CC1)c1ccc2c(c1)CCO2	MBD2 DNA inh 19 | UHRF1 ctr MBD2 inactive | MBD2 DBD conf inactive
CCN(CC)CCn1c2ccccc2c2cnc(N)c(C#N)c21	MBD2 DNA inh 16.4 (no result: CASP6 VEID inh) | UHRF1 ctr MBD2 21.2 | MBD2 DBD conf 32.7
CCc1ccc(NC(=O)CCCN2C(=S)NC(C)(C)CC2C)cc1 (configuration not stated)	MBD2 DNA inh 19 | UHRF1 ctr MBD2 inactive | MBD2 DBD conf inactive
CCN(CC)CCC(=O)Nc1cccc2c1C(=O)c1ccccc1C2=O	MBD2 DNA inh 27.3 | UHRF1 ctr MBD2 inactive | MBD2 DBD conf 37.5
C[C@@H]1CN([C@@H](C)CO)C(=O)c2cc(NC(=O)CCC(F)(F)F)ccc2O[C@@H](C)CCCCO[C@H]1CN(C)S(=O)(=O)c1ccc(Cl)cc1	none (no result: UHRF1 binding, MBD2 DNA inh, LEDGF integ inh)
COc1cc(OC)nc(Oc2ccccc2/C=N/O)n1	MBD2 DNA inh 15 | UHRF1 ctr MBD2 inactive | MBD2 DBD conf inactive
COc1cc(OC)cc(-c2sc3ccc(OC)cc3c2C#CCCO)c1	none
COc1ccc(-c2c(C)n([O-])c(C)c(-c3ccccc3)[n+]2=O)cc1OC	none (no result: CASP6 VEID inh)
CO[C@H]1CN(C)C(=O)c2cc(NC(C)=O)ccc2OC[C@@H](C)N(S(=O)(=O)c2cn(C)cn2)C[C@@H]1C	none (no result: UHRF1 binding, MBD2 DNA inh, LEDGF integ inh)
O=C(NC1=NCCS1)c1ccc(Cl)c(Cl)c1	none
C[C@@H]1CN([C@@H](C)CO)C(=O)c2cccc(NC(=O)c3ccncc3)c2O[C@H]1CN(C)S(=O)(=O)c1cccs1	none (no result: UHRF1 binding, MBD2 DNA inh, LEDGF integ inh)
O=C(C[C@@H]1CC[C@@H](NS(=O)(=O)c2ccc(F)cc2)[C@@H](CO)O1)N1CCC(Cc2ccccc2)CC1	none (no result: UHRF1 binding, MBD2 DNA inh, LEDGF integ inh)
OCC1(CCOc2ccccc2)CCN(CCCn2cccn2)CC1	MBD2 DNA inh 13 | UHRF1 ctr MBD2 inactive | MBD2 DBD conf inactive
COC(=O)[C@H](CC(C)C)N(Cc1cn(CC2CCCCC2)nn1)S(=O)(=O)c1ccccc1Br	MBD2 DNA inh 17 (no result: CASP6 VEID inh) | UHRF1 ctr MBD2 inactive | MBD2 DBD conf inactive
C[C@H]1CN([C@@H](C)CO)C(=O)c2c(c3ccccc3n2C)-c2ccccc2CO[C@H]1CN(C)C(=O)[C@H]1CCCN1C	none (no result: UHRF1 binding, MBD2 DNA inh, LEDGF integ inh)
COC(=O)N1CC(=O)N(OC)C1c1ccc(Cl)cc1Cl (configuration not stated)	UHRF1 binding 25, MBD2 DNA inh 15 (no result: CASP6 VEID inh) | UHRF1 ctr MBD2 inactive | MBD2 DBD conf inactive
Fc1ccc(COc2cccc(CNCc3ccncc3)c2)cc1	MBD2 DNA inh 38 | UHRF1 ctr MBD2 inactive | MBD2 DBD conf inactive
CO[C@H]1CN(C)C(=O)c2cc(NC(=O)Nc3cc(F)ccc3F)ccc2OC[C@H](C)N(C(=O)c2cnccn2)C[C@@H]1C	none (no result: UHRF1 binding, MBD2 DNA inh, LEDGF integ inh)
O=C(COC(=O)CNC(=O)c1ccc(Cl)cc1)Nc1ccc(Cl)cc1C(F)(F)F	MBD2 DNA inh 61 (no result: CASP6 VEID inh) | UHRF1 ctr MBD2 inactive | MBD2 DBD conf inactive
